We go through 14 compounds from PubChem BioAssay (NCI).

“And” between values parts separate entries of the source, which are not always exact repeats. Equal entries are not always repeated. About 83,000 compounds went through this panel and 20% of them were active in at least one assay; those are over-represented in the sample as a whole.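 Values shown are percent growth following 48 h exposure of cells in 96-well plates to a single concentration of compound; below 10 was considered active.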 The source made the active and inactive calls.

This test relates to MDA-MB-468 breast. The test is described as follows: NCI-60 one-dose screen, 48 h (100 = growth as untreated, 0 = no growth, -100 = all killed). Conditions: 10 µM unless noted.
Regarding `COc1ccc(-c2nc3sccn3c2-c2ccnc(NCCCNS(=O)(=O)c3ccc(C)cc3)n2)cc1`, the growth is 37.9% (inactive).

For the compound `C#C[C@H]1CCCCCC1O` (some centres undefined), the growth was 99.3% (inactive). For `C=C(C)C(=O)O[C@H]1C[C@@]2(C)OC(=CC2=O)[C@H](C)[C@H](O)[C@H]2OC(=O)C(=C)[C@@H]21` the value was 24.7% (inactive). With `Clc1ccc(/C=C/c2cc(N3CCOCC3)c3cc(Cl)c(Cl)cc3n2)cc1` the figure was 91.2% (inactive); with `Cc1ccc(-c2nc3nc(-c4ccc(F)cc4)nc(N4CCCNCC4)c3o2)cc1`, -75.5% (active). With `Cn1cc(-c2ccc3occ(-c4cccc(-c5ccncc5)c4)c3n2)cn1`, the growth is 4.07% (active).

In the case of `Cc1ncsc1CCO`, the growth was 99.2% (inactive) and 107% (inactive). With `Cc1cn(C2CCCCC2)c(=O)[nH]c1=O` the figure was 105% (inactive); with `CCc1nc2c(=O)[nH]cnc2o1`, 90.8% (inactive); with `NC1(CO)COC(c2ccccc2)OC1` (centres undefined), 99.7% (inactive). For `Br/C(=N\Nc1nn[nH]n1)c1ccccc1` the value was 104% (inactive). With `CCCN1CCN(c2ccc3nc(-c4ccc5nc(-c6cc(OC)ccc6OC)[nH]c5c4)[nH]c3c2)CC1`, the growth was 114% (inactive).

With `CS(=O)(=O)Nc1ccc(-c2nn(-c3ccc(S(C)(=O)=O)cc3)cc2/C=C/C(=O)c2ccc(NC(=O)CO[N+](=O)[O-])cc2)cc1`, the growth was 95% (inactive). As to `[O-]/[N+](=C\c1ccc(-n2cc(Cc3ccccc3Cc3cn(-c4ccc(/C=[N+](/[O-])c5ccccc5)cc4)nn3)nn2)cc1)c1ccccc1`, the growth is 96.6% (inactive).
